# Literature values in PubChem BioAssay AID977611.
# In all, about 3,900 compounds went through this assay and about 3,900 (100%) were called active. The limit is not given here; nearly all actives have Kd up to about 4200 µM. So high a share suggests a set chosen from earlier hits. The list shows a part of the results. Numbered stars: 1 amine (or outer) side, 2 acyl side, 3 side chain; on linkers, the order of the positions; unused ones are H or OH. *1 amine or outer side, *2 acyl side, *3 side chain or, on linkers, in order; H or OH if unused. Where a SMILES comes first, the peptide text is derived from it. Square brackets hold non-standard residues; d marks the D form. Peptide text beside a SMILES is read from it. [ ]: non-standard residue; d: D form. X1 = O=C([C@H](Cc1ccc(O[P+](O)(O)O)cc1)N[*:1])[*:2]; Thr(P(OH)3+) = C[C@@H](O[P+](O)(O)O)[C@H](N)C(=O)O; Lys(Me3) = C[N+](C)(C)CCCC[C@H](N)C(=O)O; Orn(CH(NH2)2) = NC(N)NCCC[C@H](N)C(=O)O; X2 = CNC(N)NCCC[C@H](N[*:1])C(=O)[*:2]; ΔPro = O=C(O)[C@@H]1C=CCN1
# Assay: PubChem AID 977611
# Conditions: PDB protein-ligand complexes, literature Kd
compound,measurement,setting,value
OC(C[n+]1cccc(F)c1)([P+](O)(O)O)[P+](O)(O)O,Kd,"protein: Leshmaniasis major Farnesyl diphosphate synthase, PDB entry 4k10",0.12 µM (active)
OC(C[n+]1cccc(-c2ccccc2)c1)([P+](O)(O)O)[P+](O)(O)O,Kd,"protein: Leshmaniasis major Farnesyl diphosphate synthase, PDB entry 4jzb",0.342 µM (active)
Cc1cccnc1NCc1ccccc1O,Kd,"protein: proCaspase-6, PDB entry 4nbk",136 µM (active)
Oc1ccccc1CNc1cc(NCc2ccccc2O)ncn1,Kd,"protein: Caspase-6, PDB entry 4nbn",44 µM (active)
C[C@@H]1OC[C@@H](O)[C@H](O)[C@@H]1O,Kd,"protein: PUTATIVE FUCOSE-BINDING LECTIN PROTEIN(R17A mutant), PDB entry 3zi8",2.2 µM (active)
C=C(CC[C@]12O[C@H](C(=O)O)[C@@](O)(C(=O)O)[C@](C(=O)O)(O1)[C@H](OC(=O)/C=C/[C@@H](C)C[C@@H](C)CC)[C@H]2O)[C@@H](OC(C)=O)[C@H](C)Cc1ccccc1,Kd,"protein: Dehydrosqualene synthase, PDB entry 3vje",0.0097 µM (active)
same,Kd,"protein: Squalene synthase, PDB entry 3vjc",0.0189 µM (active)
C=CCN(Cc1ccccc1C(=O)NCc1ccc(OC)cc1)Cc1ccc2c(c1C(=O)O)OC[C@H](CCC(=O)O)O2,Kd,"protein: INTEGRASE, PDB entry 4ceb",1080 µM (active)
COc1ccc(CNC(=O)c2cc3c(cc2CN(C)Cc2cccc(OC)c2C(=O)O)OCO3)cc1,Kd,"protein: HIV integrase, PDB entry 4cjr",793 µM (active)
COc1ccc(CNC(=O)c2cc3ccccc3cc2CN(C)Cc2cccc(OC)c2C(=O)O)cc1,Kd,"protein: HIV integrase, PDB entry 4cig",214 µM (active)
O=C(O)CCC(=O)C1=CC=C[C@@H](O)[C@@H]1C(=O)O,Kd,"protein: E. Coli 2-succinyl-6-hydroxy-2,4-cyclohexadiene-1-carboxylate synthase (MenH), PDB entry 4myd",28 µM (active)
Nc1ccc(C(=O)N[C@@H](C(=O)NO)c2ccc(-n3cccn3)cc2)cc1,Kd,"protein: M17 leucyl aminopeptidase A-M17, PDB entry 4r7m",0.011 µM (active)
COC(=O)N1CC[C@@H]2[C@H]1CCC[C@@]2(O)C#Cc1cccc(C)c1,Kd,"protein: Metabotropic glutamate receptor 5, Lysozyme, Metabotropic glutamate receptor 5 chimera, PDB entry 4oo9",0.00086 µM (active)
CO[C@@H]1O[C@@H](C(=O)O)[C@@H](O[C@H]2O[C@H](COS(O)(O)O)[C@@H](O)[C@H](OS(O)(O)O)[C@H]2NS(O)(O)O)[C@H](O)[C@H]1OS(O)(O)O,Kd,"protein: Fibroblast growth factor 2 FGF2, PDB entry 4oeg",9.01 µM (active)
O=C(O)[C@@H]1O[C@@H](O)[C@H](OS(O)(O)O)[C@@H](O)[C@@H]1O[C@H]1O[C@H](COS(O)(O)O)[C@@H](O[C@@H]2O[C@@H](C(=O)O)[C@@H](O[C@H]3O[C@H](COS(O)(O)O)[C@@H](O[C@@H]4O[C@@H](C(=O)O)[C@@H](O[C@H]5O[C@H](COS(O)(O)O)[C@@H](O)[C@H](O)[C@H]5NS(O)(O)O)[C@H](O)[C@H]4OS(O)(O)O)[C@H](O)[C@H]3NS(O)(O)O)[C@H](O)[C@H]2OS(O)(O)O)[C@H](O)[C@H]1NS(O)(O)O,Kd,"protein: SONIC HEDGEHOG PROTEIN, PDB entry 4c4n",0.8 µM (active)
CO[C@@H]1O[C@@H](C(=O)O)[C@@H](O[C@H]2O[C@H](COS(O)(O)O)[C@@H](O)[C@H](O)[C@H]2NS(O)(O)O)[C@H](O)[C@H]1OS(O)(O)O,Kd,"protein: Fibroblast growth factor 2 FGF2, PDB entry 4oef",17.5 µM (active)
CO[C@@H]1O[C@@H](C(=O)O)[C@@H](O[C@H]2O[C@H](CO)[C@@H](O)[C@H](OS(O)(O)O)[C@H]2NS(O)(O)O)[C@H](O)[C@H]1OS(O)(O)O,Kd,"protein: Fibroblast growth factor 2 FGF2, PDB entry 4oee",1.73 µM (active)
O=C(O)[C@H]1CCCN1C(=O)CCCCC(=O)N1CCC[C@@H]1C(=O)O,Kd,"protein: Serum Amyloid P Component, PDB entry 4avt",0.0088 µM (active)
CC(C)[C@@H]1NC(=O)[C@@H](NC(=O)[C@H](Cc2ccc(O)cc2)NC(=O)[C@@H]2CCCN2C(=O)[C@H](C)N)CSSC[C@@H](C(N)=O)NC(=O)[C@H](CO)NC(=O)[C@H](Cc2c[nH]c3ccccc23)NC(=O)[C@H](CO)NC(=O)CCNC(=O)[C@H](CCCN=C(N)N)NC(=O)[C@H](Cc2ccc(O)cc2)NC1=O,Kd,"protein: Ephrin type-A receptor 4 EphA4 LBD, PDB entry 4w4z",0.03 µM (active)
CC(C)[C@@H]1NC(=O)[C@@H](NC(=O)[C@H](Cc2ccc(O)cc2)NC(=O)[C@@H]2CCCN2C(=O)[C@H](C)N)CSSC[C@@H](C(=O)O)NC(=O)[C@H](CO)NC(=O)[C@H](Cc2c[nH]c3ccccc23)NC(=O)[C@H](CO)NC(=O)CNC(=O)[C@H](CCCN=C(N)N)NC(=O)[C@H](Cc2ccc(O)cc2)NC1=O,Kd,"protein: Ephrin type-A receptor 4 EphA4 LBD, PDB entry 4w50",1.4 µM (active)
CC(C)C[C@H](N)C(=O)N[C@@H](C)C(=O)N[C@H](C(=O)N[C@@H](CCCCN)C(=O)N[C@@H](C)C(=O)N[C@@H](C)C(=O)N[C@@H](CCCNC(N)N)C(=O)N[C@@H](CCCC[N+](C)(C)C)C(=O)N[C@@H](CO)C(=O)O)[C@@H](C)O (H-LATKAA[Orn(CH(NH2)2)][Lys(Me3)]S-OH),Kd,"protein: Polycomb protein, PDB entry 1pdq",5 µM (active)
C[C@H](NC(=O)[C@@H](NC(=O)[C@H](CCC(N)=O)NC(=O)[C@H](CCCCN)NC(=O)[C@@H](N)[C@@H](C)O)[C@@H](C)O)C(=O)N[C@@H](CCCNC(N)N)C(=O)N[C@@H](CCCC[N+](C)(C)C)C(=O)N[C@@H](CO)C(=O)O (H-TKQTA[Orn(CH(NH2)2)][Lys(Me3)]S-OH),Kd,"protein: SHH1 SAWADEE, PDB entry 4iur",2.63 µM (active)
C[C@H](N)C(=O)N[C@@H](CCCNC(N)N)C(=O)N[C@H](C(=O)N[C@@H](CCCCN)C(=O)N[C@@H](CCC(N)=O)C(=O)N[C@H](C(=O)N[C@@H](C)C(=O)N[C@@H](CCCNC(N)N)C(=O)N[C@@H](CCCC[N+](C)(C)C)C(=O)N[C@@H](CO)C(=O)O)[C@@H](C)O)[C@@H](C)O,Kd,"protein: Histone-lysine N-methyltransferase NSD3, PDB entry 4gng",290 µM (active)
CNC(N)NCCC[C@H](NC(=O)[C@H](C)N)C(=O)N[C@H](C(=O)N[C@@H](CCCC[N+](C)(C)C)C(=O)N[C@@H](CCC(N)=O)C(=O)N[C@H](C(=O)N[C@@H](C)C(=O)N[C@@H](CCCNC(N)N)C(=O)N[C@@H](CCCCN)C(=O)N[C@@H](C)C(=O)N[C@@H](C)C(=O)NCC(=O)O)[C@@H](C)O)[C@@H](C)O (stereo partly drawn) (H-A[X2]T[Lys(Me3)]QTA[Orn(CH(NH2)2)]KAAG-OH),Kd,"protein: RAG2-PHD, PDB entry 2v85",34.6 µM (active)
C[C@H](NC(=O)[C@@H](NC(=O)[C@H](CCC(N)=O)NC(=O)[C@@H](N)CCCCN)[C@@H](C)O)C(=O)N[C@@H](CCCNC(N)N)C(=O)N[C@@H](CCCC[N+](C)(C)C)C(=O)N[C@@H](CO)C(=O)O (H-KQTA[Orn(CH(NH2)2)][Lys(Me3)]S-OH),Kd,"protein: Chromo domain-containing protein 1, Chp1, PDB entry 3g7l",0.19 µM (active)
C[C@H](N)C(=O)N[C@@H](CCCNC(N)N)C(=O)N[C@H](C(=O)N[C@@H](CCCC[N+](C)(C)C)C(=O)N[C@@H](CCC(N)=O)C(=O)N[C@H](C(=O)N[C@@H](C)C(=O)N[C@@H](CCCNC(N)N)C(=O)N[C@@H](CCCCN)C(=O)N[C@@H](CO)C(=O)N[C@H](C=O)[C@@H](C)O)[C@@H](C)O)[C@@H](C)O,Kd,"protein: Inhibitor of growth protein 4( ING4) PHD domain, PDB entry 2pnx",7.9 µM (active)
N[C@@H]1[C@@H](O)[C@H](O[C@@H]2O[C@H](CO)[C@@H](O[C@@H]3O[C@H](CO)[C@@H](O[C@@H]4O[C@H](CO)[C@@H](O[C@@H]5O[C@H](CO)[C@@H](O)[C@H](O)[C@H]5N)[C@H](O)[C@H]4N)[C@H](O)[C@H]3N)[C@H](O)[C@H]2N)[C@@H](CO)O[C@H]1O,Kd,"protein: Ostrinia furnacalis Group I chitinase catalytic domain, PDB entry 3wqv",6.2 µM (active)
N[C@H]1[C@H](O[C@H]2[C@H](O)[C@@H](N)[C@H](O[C@H]3[C@H](O)[C@@H](N)[C@H](O[C@H]4[C@H](O)[C@@H](N)[C@H](O[C@H]5[C@H](O)[C@@H](N)C(=O)O[C@@H]5CO)O[C@@H]4CO)O[C@@H]3CO)O[C@@H]2CO)O[C@H](CO)[C@@H](O)[C@@H]1O,Kd,"protein: Ostrinia furnacalis Group I chitinase catalytic domain, PDB entry 3wqw",5.9 µM (active)
H-ATFYVA-OH,Kd,"protein: protease, tethered dimer, PDB entry 4eqj",2.52 µM (active)
H-AETFYVD-OH,Kd,"protein: protease, tethered dimer, PDB entry 4ep2",4.43 µM (active)
H-AEVFYVDGA-OH,Kd,"protein: HIV-1 protease, PDB entry 2nxl",0.54 µM (active)
H-AQTFYVDG-OH,Kd,"protein: HIV-1 protease, PDB entry 2nxm",6.4 µM (active)
CC(C)[C@H](NC(=O)[C@H](Cc1ccc(O)cc1)NC(=O)[C@H](CC(N)=O)NC(=O)CN)C(=O)N[C@H](C(=O)N[C@H](C(=O)N[C@@H](Cc1ccc(O[P+](O)(O)O)cc1)C(=O)N[C@@H](C)C(=O)O)[C@@H](C)O)C(C)C (H-GNYVVT[X1]A-OH),Kd,"protein: phosphotyrosine (pTyr) scaffold Fab, PDB entry 4jfx",0.36 µM (active)
CC[C@H](C)[C@H](NC(=O)[C@H](CCC(=O)O)NC(=O)[C@H](CCC(=O)O)NC(=O)[C@H](Cc1ccccc1)NC(=O)[C@H](CC(=O)O)NC(=O)CN)C(=O)N1CC=C[C@H]1C(=O)NCC(=O)N[C@@H](CCC(=O)O)C(=O)N[C@@H](Cc1ccc(O)cc1)C(=O)N[C@@H](C)C(=O)O (H-GDFEEI[ΔPro]GEYA-OH),Kd,"protein: thrombin alpha, PDB entry 1a3e",0.0035 µM (active)
COc1cc2c(c(OC)c1OC)C1=CCC(=O)C(=O)C=C1[C@@H](NC(C)=O)CC2,Kd,"protein: Bromodomain-containing protein 4, BRD4(1), PDB entry 4lys",46 µM (active)
COc1cc(/C=C/CO)ccc1O,Kd,"protein: Coniferyl alcohol 9-O-methyltransferase, PDB entry 4e70",5.26 µM (active)
CC(C)[C@H](NC(=O)[C@H](Cc1ccc(O)cc1)NC(=O)[C@H](CC(N)=O)NC(=O)CNC(=O)[C@@H](N)CCCCN)C(=O)N[C@H](C(=O)N[C@H](C(=O)N[C@@H](CO[P+](O)(O)O)C(=O)O)[C@@H](C)O)C(C)C,Kd,"protein: phosphoserine/threonine (pSTAb) scaffold Fab, PDB entry 4jg0",0.172 µM (active)
CC(C)[C@H](NC(=O)[C@H](Cc1ccc(O)cc1)NC(=O)[C@H](CC(N)=O)NC(=O)CNC(=O)[C@@H](N)CCCCN)C(=O)N[C@H](C(=O)N[C@H](C(=O)N[C@H](C(=O)N[C@@H](Cc1cnc[nH]1)C(=O)O)[C@@H](C)O[P+](O)(O)O)[C@@H](C)O)C(C)C (H-KGNYVVT[Thr(P(OH)3+)]H-OH),Kd,"protein: phosphoserine/threonine (pSTAb) scaffold Fab, PDB entry 4jg1",0.232 µM (active)
CC(C)[C@H](NC(=O)[C@H](Cc1ccc(O)cc1)NC(=O)[C@H](CC(N)=O)NC(=O)CNC(=O)[C@@H](N)CCCCN)C(=O)N[C@H](C(=O)N[C@H](C(=O)N[C@@H](CO[P+](O)(O)O)C(=O)N[C@@H](Cc1cnc[nH]1)C(=O)O)[C@@H](C)O)C(C)C,Kd,"protein: phosphoserine (pSAb) scaffold Fab, PDB entry 4jfz",0.071 µM (active)
C[C@@H]1O[C@@H](Oc2c(-c3ccc(O)c(O)c3)oc3cc(O)cc(O)c3c2=O)[C@H](O)[C@H](O)[C@H]1O,Kd,"protein: Ribosomal protein S6 kinase alpha-3, PDB entry 4gue",5.8 µM (active)
Cc1cc(=N)c2ccccc2n1CCCCCCCCCCN1c2ccccc2C(N)=CC1C (stereo not drawn),Kd,"protein: Chitinase A(W275G mutant), PDB entry 3art",37 µM (active)
Cc1cc(=N)c2ccccc2n1CCCCCCCC/C=C/N1c2ccccc2C(N)=CC1C (stereo not drawn),Kd,"protein: Chitinase A, PDB entry 3arp",0.07 µM (active)
CC1=CC(N)c2ccccc2N1CCCCCCCCCCN1c2ccccc2C(N)=CC1C (stereo not drawn),Kd,"protein: Putative regulatory protein, PDB entry 3vw0",21.2 µM (active)
